According to PubChem BioAssay (EPA / NIEHS):
“And” between values parts separate entries of the source, which are not always exact repeats. Equal entries are not always repeated. Some compounds were tested as several samples or in several runs, with calls that do not always agree. The source made the active and inactive calls. The calls were made as follows: active = hit-call score of the fitted dose curve at least 0.9, where 1 is the maximum; inactive = score below 0.9.

Experiment: CCTE_Shafer_MEA_dev_spike_duration_mean: CCTE's Neural Network Formation Assay for Mean Spike Duration, Shafer Lab (AID 2284051);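 as to AC50: potency for a decrease in mean network spike duration versus DMSO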
Experimental: CCTE_Shafer_MEA_dev assay is conducted using Axion Biosystems 48 well microelectrode array (MEA) plates and Maestro recording system. Each well of the MEA plate contains a grid of 16 microelectrodes embedded in the culture surface. Electrically active cells, such as neurons, can be cultured over the electrodes, and electrical activity in these cells can be recorded extracellularly. The spontaneous firing of neurons is captured from each electrode on a microsecond timescale providing both temporally and spatially precise data. […] The CCTE_Shafer_MEA_dev assay uses primary cultures of rat cortical neurons. Recordings are made on days post-plating 5, 7, 9 and 12. As these cultures mature over time, neural networks develop functional activity and form cohesive networks in which electrical activity can be highly coordinated. CCTE_Shafer_MEA_dev_spike_duration_mean is 1 of 19 assay components of the CCTE_Shafer_MEA_dev assay. It measures the average duration of network spikes (temporally-clustered groups of action potential firing across multiple electrodes) during a recording in a microelectrode array (MEA) using Axion Biosystems Maestro 768 channel amplifier with the AxIS adaptive spike detector. To collapse across multiple recordings made on days post-plating 5, 7, 9 and 12, the trapezoidal area-under-the-curve of the component is calculated.Data from the assay component CCTE_Shafer_MEA_dev_spike_duration_mean was analyzed into 1 assay endpoint. This assay endpoint, CCTE_Shafer_MEA_dev_spike_duration_mean, was analyzed in the negative analysis fitting direction relative to DMSO as the negative control and baseline of activity. Using a type of functional reporter, gain or loss-of-signal activity can be used to understand electrical activity.
On the day prior to culture, each well was coated thoroughly with 150 uL of 0.05% polyethyleneimine (PEI, Sigma Cat P3143) in 50 mM HEPES (Sigma Cat H7523) at a pH of 8. The plate was incubated at 37C for one hour. PEI was rinsed out with 500 uL of sterile water three times. Plates were stored at 4C until the day of culture. This culture was plated at a seeding density of 1.5 x 10^5 cells/well on a 48-well MEA plate, prepared as described above. Cells were administered via a 25 uL media/laminin ([…]; Sigma Cat L2020-1MG) drop directly onto the microelectrode array, as adding the cells with the laminin results in better attachment than pre-coating with laminin. After 2 hours, an additional 475 uL of cortical media was added and the cells returned to the incubator. Exposure starts at day 0 of plating and is continued over twelve days of network development until the experiment is terminated. Cells are fed with fresh medium on DIV 5 and 9, following the recordings on those days. The entire volume of media in the well is exchanged and any vehicle or compound treatment is renewed. Complete details are found in OP-NHEERL/ISTD/SBB/TJS/2015-03-r0 (available on request, email shafer.tim@epa.gov). Measurement of the electrical activity is non-invasive, and recordings can be made from the same plate over multiple different days of the culture. In cortical neurons, this allows for the measurement of extracellular action potentials over the period during which networks form in the MEA plate.
In the case of N#CN=C1SCCN1Cc1ccc(Cl)nc1, the outcome is reported as “inactive”. For CCOP(=O)(OCC)Oc1nc(Cl)c(Cl)cc1Cl, the AC50 was 5.13 µM (active) and 2.98 µM (active) and the outcome was “inactive”. For CC1(C)C(C=C(Cl)Cl)C1C(=O)OC(C#N)c1cccc(Oc2ccccc2)c1 (stereo not drawn), the AC50 was 6.93 µM (active) and the outcome was “inactive”. With CCNC(=O)NC(=O)C(C#N)=NOC the outcome was “inactive”. In the case of CO/N=C(/C1=NOCCO1)c1ccccc1Oc1ncnc(Oc2ccccc2Cl)c1F, the AC50 is reported as 856 nM (active) and 904 nM (active). For CC1(C)C(C(=O)OC(C#N)c2cccc(Oc3ccccc3)c2)C1(C)C (stereo not drawn), the AC50 was 16.2 µM (active). In the case of CS(=O)(=O)c1ccc(C(=O)C2C(=O)CCCC2=O)c([N+](=O)[O-])c1, the outcome is reported as “inactive”. In the case of O=C1C2CC=CCC2C(=O)N1SC(Cl)(Cl)Cl (stereo not drawn), the AC50 is reported as 9.85 µM (active) and the outcome is reported as “inactive”. With CN/C(=N\[N+](=O)[O-])NCc1cnc(Cl)s1 the outcome was “inactive”. In the case of CC(C)(C)C(=O)C(Oc1ccc(Cl)cc1)n1cncn1 (stereo not drawn), the AC50 is reported as 40.2 µM (active). With COP(=S)(OC)SCn1nnc2ccccc2c1=O the AC50 was 27.2 µM (active). In the case of CNC(=O)Oc1cccc2ccccc12, the outcome is reported as “inactive”. With CCN(CC)c1nc(C)cc(OP(=S)(OC)OC)n1 the AC50 was 50 µM (active). For COC(=O)N(C(=O)N1CO[C@@]2(C(=O)OC)Cc3cc(Cl)ccc3C2=N1)c1ccc(OC(F)(F)F)cc1, the AC50 was 15 µM (active). For O=C(Nc1ccccc1-c1ccc(Cl)cc1)c1cccnc1Cl, the outcome was “inactive” and the AC50 was 4.26 µM (active). For C=C(C)CN(CC)c1c([N+](=O)[O-])cc(C(F)(F)F)cc1[N+](=O)[O-], the AC50 was 13.2 µM (active). In the case of CCSC(=O)N1CCCCCC1, the outcome is reported as “inactive”. With Cc1c(COC(=O)[C@@H]2[C@H](/C=C(\Cl)C(F)(F)F)C2(C)C)cccc1-c1ccccc1 the AC50 was 2.33 µM (active) and 2.32 µM (active). For COP(=S)(OC)Oc1ccc([N+](=O)[O-])c(C)c1, the outcome was “inactive”. For CC(C)=CC1C(C(=O)OCc2coc(Cc3ccccc3)c2)C1(C)C (stereo not drawn), the outcome was “inactive”. With CCCN(CC)CC1COC2(CCC(C(C)(C)C)CC2)O1 (stereo not drawn) the AC50 was 0.275 µM (active). For CCOC(=O)C(C)OC(=O)c1cc(Oc2ccc(C(F)(F)F)cc2Cl)ccc1[N+](=O)[O-] (stereo not drawn), the outcome was “inactive”. For COP(=O)(OC)O/C(C)=C/C(=O)N(C)C, the outcome was “inactive”. In the case of CS(=O)(=O)c1cc(C(F)(F)F)ccc1C(=O)c1cnoc1C1CC1, the outcome is reported as “inactive”.
